Screens: PubChem, National Center for Advancing Translational Sciences (NCATS)
In the library only some 9.9% were active in any assay of this set; here they are far more common.
MCF10A rereplic: A quantitative high throughput screen for small molecules that induce DNA re-replication in MCF 10a normal breast cells. Potency, µM (highest dose often 46.1 µM), for the others: at the top dose activity, positive = re-replication, most hits filed as activators. 350,000 tested, 2.9% active. MCF 10A DNA re-replication, Hoechst nuclear intensity, 48 h. AID 624296, 2012; note: potency is the fitted concentration of half-maximal effect; % of control where 0% means no effect; nearly all actives have a fitted effect of over 50% in size
KB-V1 MDR tox: qHTS assay for MDR1-selective chemotherapeutics: Primary screen using the drug-selected MDR subline cells KB-V1. KB-V1 MDR cells viability, CellTiter-Glo, 72 h. 400,000 tested, 3.4% active. Potency, µM (top dose mostly 46.1 µM), usual class: cytotoxic; note: potency is the fitted concentration of half-maximal effect; % is set by controls: 0 for no effect and ±100 for the full control effect; nearly all actives have a fitted effect of over 60% in size
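KB-V1 MDR subline cells in DMEM (phenol-red free, 10% FBS) exposed to compounds in qHTS concentration series for 72 h at 37 degrees C. Viability read by CellTiter-Glo luminescence; concentration-effect curves fitted after normalization and correction.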
IL1B secr inh: qHTS for Inhibitors of Inflammasome Signaling: IL-1-beta AlphaLISA Primary Screen; THP-1 LPS/ATP IL-1B secretion, AlphaLISA, 16 h; active compounds read low; AID 743279, 2014; 360,000 tested, 4.7% active; activity change, % at 57.5 µM; in the data active = activity change below about -50%; inconclusive = mostly about -30% to -49%; note: % is set by controls: 0 for no effect and ±100 for the full control effect
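Secreted IL-1B measured by AlphaLISA bead assay after 16 h compound exposure of THP-1 cells; compounds (final up to 57.5 uM) added 1 h before LPS (250 ng/mL) and ATP (1.25 mM) stimulation; lower signal means less secretion.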
KB-3-1 tox: qHTS assay for MDR1-selective chemotherapeutics: Primary screen using the parental adenocarcinoma cell KB-3-1 | 400,000 tested, 1.4% active | AID 1347075, 2019 | KB-3-1 viability, CellTiter-Glo ATP luminescence, 72 h | Potency, µM (titrated, usually from 46.1 µM), usual class: cytotoxic; note: potency is the fitted concentration of half-maximal effect; % is set by controls: 0 for no effect and ±100 for the full control effect; nearly all actives have a fitted effect of over 60% in size
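Luminescent ATP read-out (CellTiter-Glo) measures survival of drug-naive KB-3-1 cells after 72 h compound exposure at 37 °C. Titration series was screened from lowest to highest concentration, with DMSO vehicle plates as background controls.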
SW480 rerep: A quantitative high throughput screen for small molecules that induce DNA re-replication in SW480 colon adenocarcinoma cells. 340,000 tested, 1.8% active. Potency, µM (series often up to 46.1 µM), for the others: top-dose re-replication activation, usual class: activators. SW480 DNA re-replication, Hoechst DNA content imaging, 48 h; note: potency is the fitted concentration of half-maximal effect; % of control where 0% means no effect; nearly all actives have a fitted effect of over 55% in size
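First, 250 cells per well were seeded. Next, compound or vehicle (23 nL) was pinned in, plates sat 48 hr at 37 C. Finally Hoechst was added for 40 min before fluorescence scanning.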
Numbers without * were called inactive; i = inactive; ? = inconclusive; / = no result shown. Unless noted, calls come from the whole dose curve; as a rule, active = well fitted curve in the direction sought with a large enough effect; inconclusive = small, poorly fitted or top-dose-only effect, or another doubt; inactive = no such curve, though single readings can be large; an effect the other way counts as inactive or inconclusive.

SMILES	MCF10A rereplic	KB-V1 MDR tox	IL1B secr inh	KB-3-1 tox	SW480 rerep
Cc1ccc(NC(=S)NNC(=O)c2ccccc2OC(F)F)cc1	-4%	?	24	i	16µM*
COc1ccc(CCNC(=O)CSc2nnc(-c3ccc(F)cc3)c3ccccc23)cc1OC	9%	7.3µM*	0	i	12%
Nc1nc(-c2ccc(NC(=O)c3ccco3)cc2)cs1	10%	i	2	i	?
CC(C)c1nnc(NC(=O)Cc2ccccc2[N+](=O)[O-])s1	?	23µM*	0	i	-135%
CCN(CC(=O)Nc1cc(S(=O)(=O)N2CCCCC2)ccc1Cl)Cc1ccccc1	?	?	6	?	16%
COc1ccc(C(=O)/C(=C\c2ccco2)N2C=CC=CC2=C(C#N)C#N)cc1	1.3µM*	7.3µM*	-96*	?	?
CCOC(=O)C1=C(C)N(c2ccccc2)C(=O)NC1c1cccc([N+](=O)[O-])c1 (stereo unspecified)	?	21µM*	4	i	-7%
Cc1cc2c(SCC(=O)NC3CCCC3)ncnc2s1	-3%	i	-10	i	-6%
COc1cc(CN2CCN(Cc3cccc(OC)c3OC)CC2)cc(OC)c1	12%	i	18	i	-2%
Cc1cc2c(=Cc3ccc(N(C)C)cc3)c3ccccc3n2[n+]1C	-7%	i	-2	i	?
O=C(NCc1c(Cl)cccc1Oc1ccccc1)c1ccccc1	?	12µM*	/	i	-51%
CCOC(=O)c1c(C)[nH]c(C(=O)N/N=C\c2ccccc2O)c1C	?	2.1µM*	29	?	5.2µM*
N#C/C(=C\c1cccnc1)c1nc2ccccc2[nH]1	?	23µM*	17	?	?
CC(C)=CCN1CCN(Cc2nc(-c3ccc(F)cc3)cs2)CC1CCO (stereo unspecified)	?	?	-11	i	19%
CC(C)CN(CCNC(=O)c1cn(C)c2ccc(S(=O)(=O)N3CCCCCC3)cc2c1=O)CC(C)C	/	i	/	i	/
COc1ccccc1CNC(=O)c1c(O)nc2cc(C)ccn2c1=O	/	i	/	i	/
O=[N+]([O-])c1ccc(/C=N/NS(=O)(=O)c2ccc(Cl)cc2)o1	28%	?	-3	i	?
Cc1cc(C)cc(NC(=O)N2CCC(N3CCCCC3)CC2)c1	/	i	/	i	/
Nc1c(C(O)(C(F)(F)F)C(F)(F)F)cc(C(O)(C(F)(F)F)C(F)(F)F)c2ccccc12	18µM*	i	-96*	i	28%
COC(=O)CC(=O)CSc1nc2c(cc1C#N)CCCCC2	?	i	17	i	-9%
O=C(Nc1ccc(Cl)cn1)c1cccc2ccccc12	?	?	0	?	?
COc1ccc2cc(C(c3nnnn3C(C)(C)C)N3CCSCC3)c(=O)[nH]c2c1 (stereo unspecified)	-2%	i	-6	i	0%
COc1ccccc1-c1c(C)nn2c(N3CCC(C)CC3)cc(C)nc12	?	?	-51*	i	?
O=C(Cc1ccc(S(=O)(=O)N2CCOCC2)s1)Nc1cc(C(F)(F)F)ccc1N1CCCC1	3%	i	-8	i	?
CN[C@H]1C[C@H]2c3[nH]c4ccc(-c5ccc(OC)cc5)cc4c3CCN2C(=O)[C@H]1[C@H](C)O	/	?	?	5.8µM*	/
CCc1ccc(CN(C)C(=O)c2cc(COc3c(F)cccc3F)on2)cc1	18%	i	-58*	i	1%
Clc1cccc(-c2nc3ccccn3c2Nc2ccc3c(c2)OCCO3)c1	/	i	/	i	/
COc1ccc2[nH]cc(CCNC(=O)c3ccco3)c2c1	42%	i	-11	i	-14%
O=C(CCc1nc2ccccc2c(=O)[nH]1)NNC(=O)c1cccc(Cl)c1	15%	?	19	i	29µM*
